# Assay outcomes (PubChem)
# Hits are enriched below; roughly 19% of the tested compounds scored in any of these assays.
# BCR signal inh = chronic active BCR signaling inhibition | ABC-DLBCL IkBa-CBG/CBR reporter, luminescence ratio, 4 h | Potency, µM (doses to about 46.1 µM), for inactives: top-dose activity change, negative = inhibition, actives largely listed as inhibitors | hit rate 0.05% among 340,000 | AID 493014; active = well fitted inhibition curve with a large enough effect in the signal ratio, with a control signal flat, not every such curve was filed as active; inconclusive = small, poorly fitted or top-dose-only effect, or effect the other way, or a change in a side signal; the % refers to the signal ratio;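 note: potency is the fitted concentration of half-maximal effect; plate controls were basal doxycycline-induced cells for no effect and cells given 10 µM MG132 for full effect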
#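 TMD8 ABC-DLBCL cells carrying doxycycline-inducible green luciferase fused to IkappaBalpha plus unfused red luciferase were exposed to compounds (up to 46 uM) for 4 hrs at 37C. Activity came from the overlap-corrected green/red luminescence ratio.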
# TDP1 cell CPT = DT40-hTDP1 cell growth loss with CPT; Potency, µM (highest dose often 46.2 µM), for the others: top-dose activity change, negative = growth inhibition, most hits filed as inhibitors; AID 686979; chicken DT40 Tdp1-/-;hTDP1 cells + 20 nM CPT, ATP luminescence, 48 h; hit rate 12% among 420,000; note: potency is the fitted concentration of half-maximal effect; % is set by controls: 0 for no effect and ±100 for the full control effect; nearly all actives have a fitted effect of over 55% in size
#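 Cell growth measured by CellTiter-Glo luminescence after a minimum 48 h, 37 C compound exposure with 20 nM CPT in Tdp1-knockout DT40 cells stably expressing hTDP1, seeded 400/well; qHTS titration format.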
# IL-1B inflam inh = inhibitors of inflammasome signaling (IL-1 beta secretion); THP-1 LPS/ATP IL-1B secretion, AlphaLISA, 16 h; hits give low values; activity change, % at 57.5 µM; hit rate 4.7% among 360,000; AID 743279; in the data active = activity change below about -50%; inconclusive = mostly about -30% to -49%; note: % is set by controls: 0 for no effect and ±100 for the full control effect
#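 THP-1 cells pretreated 1 hr with compounds (up to 57.5 uM final), then stimulated with LPS (250 ng/mL final) plus ATP (1.25 mM final); secreted IL-1B measured by AlphaLISA after 16 hr, decreased signal indicating inhibition.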
# MCF10A rereplic = DNA re-replication induction in MCF 10a cells | MCF 10A DNA re-replication, Hoechst nuclear intensity, 48 h | Potency, µM (top dose mostly 46.1 µM), for inactives: top-dose activity, positive = re-replication, hits mostly activators | hit rate 2.9% among 350,000 | AID 624296; note: potency is the fitted concentration of half-maximal effect; % of control where 0% means no effect; nearly all actives have a fitted effect of over 50% in size
# SW480 rereplic = DNA re-replication induction in SW480 cells | SW480 DNA re-replication, Hoechst DNA content imaging, 48 h | Potency, µM (doses to about 46.1 µM), inactives show top-dose re-replication activation, actives largely listed as activators | hit rate 1.8% among 340,000; note: potency is the fitted concentration of half-maximal effect; % of control where 0% means no effect; nearly all actives have a fitted effect of over 55% in size
#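 Treated cells incubate 48 hr (37 C, 5% CO2), are stained 40 min with Hoechst, and nuclear fluorescence is enumerated; a rise in nuclei with high DNA signal marks re-replication.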
# DT40 TDP1 no CPT = qHTS for Inhibitors of human tyrosyl-DNA phosphodiesterase 1 (TDP1): qHTS in cells in absence of CPT. hit rate 15% among 420,000. DT40 Tdp1-/- hTDP1 cells, no CPT, ATP luminescence, 48 h. Potency, µM (titrated, usually from 46.2 µM), for inactives: at the top dose activity change, negative = growth inhibition, usual class: inhibitors. AID 686978, 2013; note: potency is the fitted concentration of half-maximal effect; % is set by controls: 0 for no effect and ±100 for the full control effect; nearly all actives have a fitted effect of over 55% in size
#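 Chicken DT40 Tdp1-/- cells stably complemented with human TDP1 were seeded at 400 cells/well with DMSO in place of 20 nM camptothecin. After compound pinning, cells grew at least 48 hr at 37 °C; viability read by CellTiter-Glo luminescence.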
# Numbers without * were called inactive; ? = inconclusive; . = no result shown; [ ] = remark or other dose. Unless noted, calls come from the whole dose curve; as a rule, active = well fitted curve in the direction sought with a large enough effect; inconclusive = small, poorly fitted or top-dose-only effect, or another doubt; inactive = no such curve, though single readings can be large; an effect the other way counts as inactive or inconclusive.
SMILES,BCR signal inh,TDP1 cell CPT,IL-1B inflam inh,MCF10A rereplic,SW480 rereplic,DT40 TDP1 no CPT
O=[N+]([O-])c1ccc(CSc2nc3ccccc3[nH]2)cc1,-5%,?,-23,4%,2%,29µM*
CCN(Cc1ccncc1)C(=O)c1cc(COc2ccc(F)cc2Cl)on1,-4%,16µM*,-4,-7%,10%,?
Cc1nc2oc3c(NCc4ccccc4)ncnc3c2c2c1COC(C)(C)C2,?,?,?,10%,-9%,18µM*
CCOC(=O)C1CN(S(=O)(=O)c2ccc(C)cc2)c2ccccc2O1 (configuration not stated),-1%,-1%,11,4%,1%,-20%
Cc1ccc(C(=O)NCC(=O)OCC(=O)c2ccc(Br)s2)cc1,16%,-1%,13,0%,0%,-12%
CSc1nc(N(CCO)CCO)c2sc3nc(-c4ccco4)c4c(c3c2n1)CCC4,7%,16µM*,-18,15µM*,?,12µM*
COc1ccc(-c2csc3ncnc(Nc4ccc(OC)c(OC)c4)c23)cc1,.,?,.,.,.,8.2µM*
CCOc1ccc(/C=C/c2nc(C#N)c(N3CCN(c4ccccc4)CC3)o2)cc1,.,?,.,.,.,-14%
Cc1ccc(C2CC(=O)c3cnc(N4CCN(c5ccccc5)CC4)nc3C2)cc1 (configuration not stated),2%,?,12,13%,-11%,16µM*
COc1ccc(/C=N/n2cnc3c([nH]c4ccccc43)c2=O)cc1CO,1%,?,6,2%,?,?
COc1ccc(NC(=O)c2cc(C3CCCCN3C(=O)CCCc3ccccc3)on2)c(C)c1 (configuration not stated),.,0.73µM*,2,.,.,-90%
Cn1c(=O)c2c(nc(NCCO)n2C)n(C)c1=O,12%,-9%,9,-3%,1%,-11%
CN(C)CCCN(Cc1ccccc1)C(=S)NCc1ccccc1,-1%,-25%,-21,-1%,-52%,?
COc1ccc(OC)c(N(CCN2C(=O)c3ccccc3C2=O)C(=O)C2CCC(=O)C2C)c1 (configuration not stated),.,-2%,4,.,.,6%
CC(C)CNc1ncnc2c1ncn2[C@H]1CN(Cc2ccc(-c3ccccc3)cc2)C[C@@H](CO)O1,.,5.2µM*,-27,.,.,4.1µM*
CC1(CO)COC(c2ccccc2)=N1 (configuration not stated),-3%,-7%,-2,-1%,16%,-2%
Cc1ccc(S(=O)(=O)N2CCCC2CNC(=O)c2ccc(F)c(F)c2)cc1 (configuration not stated),?,?,-6,5%,?,18µM*
COc1cccc(-c2nc(CS(=O)(=O)CC(=O)NCCC(C)C)c(C)o2)c1,0%,?,-27,-7%,-17%,-27%
COc1cc(-c2nc(SCC(=O)Nc3ccc4c(c3)OCO4)c(-c3ccccc3)[nH]2)cc(OC)c1OC,.,?,.,.,.,16µM*
COc1ccc(C(C)NC(=O)c2ccc([N+](=O)[O-])cc2)cc1OC (configuration not stated),-2%,0.92µM*,-7,8%,-40%,0.52µM*
COc1cc(C2C=C(c3cccs3)Nc3ncnn32)cc(OC)c1OC (configuration not stated),?,0.82µM*,-4,?,?,0.65µM*
CCOC(=O)C1CCCN(C(=O)C2CCN(S(=O)(=O)c3c(C)noc3/C=C/c3ccc(C)cc3)CC2)C1 (configuration not stated),.,18µM*,.,.,.,?
Cc1cccc(NC(=S)NC2CC3CCCC(C2)N3Cc2cccs2)c1 (configuration not stated),6%,23µM*,-78*,9%,22%,23µM*
CNc1oc(-c2ccc(COc3ccc(C)cc3)o2)nc1C#N,.,-13%,.,.,.,-22%
CC(=O)N1CCOc2ccc(S(=O)(=O)N3CCC(C(=O)NCc4ccc(F)cc4)CC3)cc21,7%,3%,-18,3%,-3%,4%
SMILES,BCR signal inh,TDP1 cell CPT,IL-1B inflam inh,MCF10A rereplic,SW480 rereplic,DT40 TDP1 no CPT
Cc1nnc(SCC(=O)c2c(N)n(C)c(=O)n(C)c2=O)n1Cc1ccccc1,2%,-30%,-54*,10%,-2%,-21%
O=C1NC[C@@H](CCCCN2C[C@H](Cc3ccc(O)cc3)N(CCC3CCCCC3)C(=O)C2=O)N(CC2CCCCC2)C1=O,.,-10%,-27,.,.,-12%
CCOC(=O)C1=C(N)n2c(s/c(=C\c3ccco3)c2=O)=C(C(=O)OC(C)C)C1c1ccco1 (configuration not stated),15%,?,-8,3%,15%,21µM*
O=C(NCCCN1CCN(Cc2ccccc2)CC1)C1CCN(c2nnc(-n3cccc3)s2)CC1,-2%,?,0,22%,-2%,26µM*
CCCc1cc(=O)[nH]c(SCC(=O)NC2(C#N)CCCCC2)n1,0%,-3%,9,4%,-31%,18%
O=C(NCc1cccnc1)c1csc([C@@H]2O[C@H](CO)[C@H](O)[C@H](O)[C@H]2O)n1,.,5%,5,.,.,-8%
CCC1CCCCN1CCCNC(=O)Cn1c(=O)c2cccn2c2cccnc21 (configuration not stated),4%,-6%,-22,10%,?,-1%
Cc1ccccc1CN1CCCN(CC(=O)Nc2ccc3c(c2)OCCO3)S1(=O)=O,.,-30%,.,.,.,-24%
COC(=O)Nc1ccc(S(=O)(=O)NNC(=O)c2c(O)c3ccccc3[nH]c2=O)cc1,-2%,?,18,21µM*,?,23µM*
CCOc1cccc(NC(=O)C2CC(=O)N(C)C(=Nc3cccc(F)c3)S2)c1 (configuration not stated),?,?,2,?,-1%,18µM*
O=[N+]([O-])c1ccccc1/C=C\C=N\N1CCN(c2ccccc2)CC1,?,?,-53*,-3%,-34%,-21%
CCN(CC)S(=O)(=O)c1ccc(OC)nc1,4%,-5%,0,-3%,-2%,-2%
N#C/C(=C\c1ccccc1C(=O)O)c1nc2ccccc2[nH]1,?,-4%,13,7%,7%,2%
CCOc1ccc(Br)cc1S(=O)(=O)NCc1ccncc1,-9%,2%,29,?,-3%,-2%
O=C(Nc1ccccn1)c1ccc(-c2ccccc2)cc1,?,9%,-59*,21%,20%,?
O=C(CCNc1cccc(F)c1)c1cc2ccccc2o1,1%,16µM*,-9,?,?,15µM*
O=C(c1ccccc1)N1CCC(c2nc(-c3ccc(S(=O)(=O)N4CCOCC4)cc3)no2)CC1,?,?,-15,2%,0%,?
Cc1ccc(C23CC4CC(CC(C(=O)NN)(C4)C2)C3)cc1,1%,-21%,0,?,-21%,-2%
